The values that follow come from PubChem BioAssay.

This test in a line: basal RPMI8226 mitochondrial membrane potential changes, profiling panel, cell-based, JC-1 fluorescence, 24 h, 100 nL compound (AID 1169). Further: test concentration not given here. Conditions: RPMI8226 myeloma, JC-1 mitochondrial potential fluorescence, higher = more signal.
Molecule `C=C(C(=O)CC[C@H](OC(=O)c1cccnc1)c1ccccc1OCCO)C(C)C` gave a z-score of -0.742. In turn, `C=CC[C@@]1(C(=O)NCCN2CCOCC2)N=C(c2ccc(OCCCO)cc2)O[C@@H]1c1ccccc1CN=[N+]=[N-]` came in with a z-score of -0.129. The figure for `C=CCOC(=O)[C@H]1[C@@H]2C(=O)O[C@@H](c3ccccc3)[C@@H](c3ccccc3)N2[C@@H](c2ccc(OCCOC(=O)[C@@H]3C[C@@H]4C(=O)NCC(=O)N4[C@@H]3c3ccc(O)cc3)cc2)[C@]12C(=O)Nc1ccc(I)cc12` is -0.688; for `CCOC(=O)C[C@H]1[C@H](OC(=O)c2ccc(C(=O)c3ccccc3)cc2)[C@@H](NC(=O)c2ccc3ccccc3n2)c2cc(OCCCO)ccc2N1C(=O)c1ccc2ccccc2n1` it is -0.0794. The figure for `C=CCC(OC(C)=O)[C@@H]1[C@@H](N(Cc2ccc(-c3cccc(C(F)(F)F)c3)o2)C(=O)Cc2ccc(OC)cc2)c2cc(OCCCO)ccc2N1C(=O)Cc1ccc(OC)cc1` (some centres undefined) is -0.804; for `C=CCC(OC(C)=O)[C@@H]1[C@@H](N(Cc2ccc(-c3ccccc3)cc2)C(=O)c2ccc(C)cc2)c2cc(OCCCO)ccc2N1C(=O)Cc1ccc(OC)cc1` (some centres undefined) it is 0.768. The figure for `C=C(COC)C(=O)CC[C@@H](OC(=O)c1ccccc1-c1ccccc1C(=O)O)c1ccc(CO)o1` is -0.323. Molecule `CN(C)CCCC[C@@H]1NC(=O)[C@@H]2C[C@H](C(=O)NCCCCCN)[C@H](c3ccc(O)cc3)N2C1=O` yielded a z-score of -0.286. The figure for `CN(C)CCCN1C(=O)[C@@]2(c3ccc([N+](=O)[O-])cc3)CC(=O)N(C3CCCCC3)[C@@H]2c2ccc(CO)cc21` is 0.764.
